Test results as given in PubChem BioAssay (NCI).
“And” between values parts separate entries of the source, which are not always exact repeats. Identical values can stand only once. Compounds without any hit were thinned out: in the full panel of roughly 83,000, 20% have a hit.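 Percent growth is the endpoint: 0 to 100 indicates growth inhibition (40 means 60% inhibition), 0 means no net growth, and negative values indicate cell death.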 The source made the active and inactive calls. The calls were made as follows: active = growth percent below 10; inactive = the rest.

Experiments:
Assay in all cases: NCI-60 one-dose screen, 48 h (100 = growth as untreated, 0 = no growth, -100 = all killed)
RPMI-8226 leukemia = details: 10 µM
OVCAR-8 ovarian = details: 10 µM unless noted
OVCAR-5 ovarian = details: 10 µM unless noted
OVCAR-4 ovarian = details: 10 µM unless noted
IGROV1 ovarian = details: 10 µM unless noted
OVCAR-3 ovarian = details: 10 µM unless noted
NCI/ADR-RES ovarian = details: 10 µM unless noted
BT-549 breast = details: 10 µM unless noted
MDA-MB-435 melanoma = details: 10 µM unless noted
SW-620 colon = details: 10 µM unless noted
MCF7 breast = details: 10 µM unless noted
HCT-116 colon = details: 10 µM unless noted
HCC-2998 colon = details: 10 µM unless noted
KM12 colon = details: 10 µM unless noted
HS 578T breast = details: 10 µM unless noted
T-47D breast = details: 10 µM
SK-OV-3 ovarian = details: 10 µM

| SMILES | growth (RPMI-8226 leukemia) | growth (OVCAR-8 ovarian) | growth (OVCAR-5 ovarian) | growth (OVCAR-4 ovarian) | growth (IGROV1 ovarian) | growth (OVCAR-3 ovarian) | growth (NCI/ADR-RES ovarian) | growth (BT-549 breast) | growth (MDA-MB-435 melanoma) | growth (SW-620 colon) | growth (MCF7 breast) | growth (HCT-116 colon) | growth (HCC-2998 colon) | growth (KM12 colon) | growth (HS 578T breast) | growth (T-47D breast) | growth (SK-OV-3 ovarian) |
| --- | --- | --- | --- | --- | --- | --- | --- | --- | --- | --- | --- | --- | --- | --- | --- | --- | --- |
| O=S(=O)(Nc1ccccc1Cl)c1ccc(-c2cnc(C3CC3)o2)cc1 | 27.9% (inactive) | 33.8% (inactive) | 38.3% (inactive) | 50% (inactive) | 33.1% (inactive) | -32.1% (active) | 8.53% (active) | 49.5% (inactive) | -35.2% (active) | 26.2% (inactive) | 15.7% (inactive) | 22.3% (inactive) | 39.9% (inactive) | 20.5% (inactive) |  |  |  |
| COc1ccc(NS(=O)(=O)c2ccc(-c3cnc(C4CC4)o3)cc2)cc1 | 74.9% (inactive) | 81.5% (inactive) |  | 60.8% (inactive) | 62.8% (inactive) | 27.4% (inactive) | 30.3% (inactive) | 58.6% (inactive) | 1.55% (active) | 20.1% (inactive) | 29.4% (inactive) | 38.8% (inactive) | 85.9% (inactive) | 40.2% (inactive) | 42.4% (inactive) |  |  |
| COC(=O)c1c2c(c(C)[n+]([O-])c1C)C(=O)C=C(NCc1cccc(OC)c1)C2=O | -35.5% (active) | -23.7% (active) | -90.3% (active) |  | -64% (active) | -51% (active) | -25.6% (active) | -95% (active) | -94.7% (active) | -41.2% (active) | -65.4% (active) | -60.1% (active) | -64.7% (active) | -21.1% (active) | -22.2% (active) | -43.9% (active) |  |
| C=C1C(=O)OC2C1CC(O)/C(C)=C\CCC1(C)OC21 (stereo not given) |  |  |  |  |  |  |  |  |  |  | 21.9% [100 µM] (inactive) and -83.3% [100 µM] (active) |  |  |  |  |  |  |
| COc1ccc(-c2nc(Nc3ccc(F)cc3)nc(Nc3ccc4c(c3)nc(C)n4Cc3ccccc3)n2)cc1 | -17.7% (active) | 17.9% (inactive) |  |  | 36.4% (inactive) | 50.5% (inactive) | 26.6% (inactive) | 70.7% (inactive) | 34.1% (inactive) | 45.7% (inactive) | 22.6% (inactive) | 23.4% (inactive) | 45.5% (inactive) |  | 54.5% (inactive) | 11.5% (inactive) | 76.8% (inactive) |
| CC(=O)Nc1ccc(S(=O)(=O)N/N=C\c2ccc(Cl)c(Cl)c2)cc1 | 92.5% (inactive) | 103% (inactive) | 108% (inactive) | 113% (inactive) |  | 111% (inactive) | 103% (inactive) | 99.7% (inactive) | 105% (inactive) | 99.7% (inactive) | 95.6% (inactive) | 101% (inactive) |  | 107% (inactive) | 103% (inactive) | 86.7% (inactive) | 105% (inactive) |
| Oc1ccc(/C=C/c2cc(O)cc3c2C(c2cc(O)cc(O)c2)C(c2ccc(O)c(O)c2)O3)cc1 (stereo not given) |  |  |  |  |  |  |  |  |  |  | -7.74% [100 µM] (active) and -48.3% [100 µM] (active) |  |  |  |  |  |  |
| COc1cc(Nc2ccc3c(c2)CCC3)nc(OC)n1 |  |  |  |  |  |  |  |  |  |  | 22.3% [100 µM] (inactive) and -82.6% [100 µM] (active) |  |  |  |  |  |  |
